Source: PubChem BioAssay AID504753 (Sanford-Burnham Center for Chemical Genomics, 2011)
Hit rate of the full screen: of about 2,400 compounds, about 820 (34%) were called active. A selection follows. Unmarked numbers belong to inactive results.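 The calls were made as follows: active = inhibition of at least 50% at 20 µM in any single replicate; inactive = the rest.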

Tested on: glucose-6-phosphate dehydrogenase-6-phosphogluconolactonase (PfGluPho), Plasmodium falciparum 3D7
Experiment: malaria parasite PfGluPho enzyme inhibition – biochemical, fluorescence intensity, single concentration, confirmation (AID 504753);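 also: 0% = DMSO with substrate and 100% = DMSO lacking glucose-6-phosphate substrate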
Settings: recombinant PfGluPho, NADPH-diaphorase-resazurin fluorescence; at 20 µM; stronger effect = higher value

Structure (SMILES) | inhibition
O=[N+]([O-])c1ccc(N2CCN(c3ccc(O)cc3)CC2)c(Cl)c1 | 8.94%
COc1cc(OC)c(C(=O)Nc2ccc(N(C)C)cc2)cc1OC | 15.6%
S=C(NN=Cc1ccccn1)Nc1ccccn1 | 39.7%
O=C1/C(=C\c2ccc([N+](=O)[O-])cc2)CS(=O)(=O)C/C1=C/c1ccc([N+](=O)[O-])cc1 | 56.5% (active)
O=C1C=CC(=O)N1c1ccc(N2CCCCC2)cc1 | 63.8% (active)
Cn1c(-c2ccco2)nc2cc3ccccc3cc21 | 22.1%
O=C(CSc1nnc(SCc2ccc(Cl)cc2)s1)N/N=C/c1ccccc1Cl | 30.5%
Cc1nc(N2CCOCC2)sc1C(=O)NN | 27.4%
Cn1c(CCC(=O)OCC(=O)NCc2ccccc2Cl)nc(=O)c2ccccc21 | 37.4%
Cc1cc(Nc2ccc(Cl)cc2)nc(N2CCOCC2)n1 | 11.2%
CCN1CCCC1CNC(=O)c1ccc2c(c1)NC(=O)/C(=C\c1ccccc1F)S2 (centres undefined) | 110% (active)
O=C(CN1CCN(c2ccc(O)cc2)CC1)Nc1ccc(-c2ccccc2)cc1 | 22.2%
CCOc1ccccc1Nc1ccc2nonc2c1[N+](=O)[O-] | 45.4%
CCc1c(C)[nH]c(=S)c(C#N)c1C | 46%
CN1CCN(c2ccc(NC(=O)c3ccc4c(c3)OCCO4)cc2Cl)CC1 | 17.7%
Cc1nc([N+](=O)[O-])nn1C12CC3CC(CC(Br)(C3)C1)C2 | 26.5%
COC(=O)c1sc(=S)n(-c2ccccc2)c1N | 17%
Cc1c(-c2ccccc2)n[nH]c1C(=O)N=Nc1c(O)[nH]c2ccccc12 | 38.1%
COc1ccc(C(=O)Nc2cc(C)c(NC(=O)c3ccccc3OC)cn2)cc1 | 15.4%
COC(=O)CCCC1=CC2=CC(=O)C(C)(OC(=O)c3cccs3)C(=O)C2=CN1CC(C)C (centres undefined) | 2.11%
CCC(=C/c1sc2ccc3ccccc3c2[n+]1C)/C=C1\Sc2ccc3ccccc3c2N1C | -4.66%
CCOc1ccccc1/C=N/NC(=O)CNC(=O)COc1ccccc1 | 104% (active)

Structure (SMILES) | inhibition
O=C(NC1=CC(=O)c2ccccc2C1=O)c1ccccc1 | 51.5% (active)
CCc1cc(C(N)=O)c(NC(=O)c2ccc(OC)cc2)s1 | 16%
CCN(CC)c1ccc2oc(=O)c(C)nc2c1 | 97.5% (active)
O=C(Nc1sc2c(c1C(=O)O)CCC2)c1ccccc1F | 33.8%
O=[N+]([O-])c1c(NCCO)cc(Sc2nc3ccccc3s2)c2nonc12 | 68.6% (active)
O=C(COc1ccccc1)Nc1nonc1NC(=O)COc1ccccc1 | 19.8%
Cn1c(-c2sccc2OCc2cccc(C(F)(F)F)c2)n[nH]c1=S | 52.9% (active)
COCCN1C=C2C(=O)C(C)(OC(=O)C3CCCC3)C(=O)C=C2C=C1c1ccsc1 (centres undefined) | 29.9%
COc1ccc2c(c1)c(=Cc1ccc(N(C)C)cc1)c1cc(-c3ccccc3)[n+](C)n12 | 74% (active)
O=C1OC(Oc2ccc(Br)cc2)(c2ccccc2)c2ccccc21 (centres undefined) | -21.5%
C=C1c2cccc(OC)c2O[C@H](C(=O)OCC)[C@@H]1CCCCCC | -4.41%
Nc1ccc2nc3c(=O)[nH]c(=S)[nH]c3nc2c1 | 23.1%
COc1ccc(Cl)cc1NC(=O)CN(C)C(=O)CCCc1c[nH]c2ccccc12 | 27.2%
O=C(CSc1cccc2cccnc12)N/N=C/c1cccnc1 | 15.1%
Cc1cccc(-n2c(N)c(C(=O)N3CCN(C)CC3)sc2=S)c1 | 45.5%
COc1cccc(NC(=O)NCc2ccc(F)cc2)c1 | -14.2%
CC(C)(C)c1nnc(NC(=O)C2c3ccccc3Oc3ccccc32)s1 | 27.4%
Cc1ccc(C(=O)/C=C/c2c(C)nn(-c3ccccc3)c2Cl)cc1 | -5.72%
COCCNC(=S)Nc1cc(S(=O)(=O)N2CCOCC2)ccc1N1CCCCC1 | 44.5%
N#Cc1ccccc1-n1c(N)c(C(=O)N2CCCC2)sc1=S | 31%
O=c1[nH]c2ccccc2n2c(-c3ccccc3)nnc12 | 102% (active)
CC1=CC(C)(C)Nc2ccc(OC(=O)CN3C(=O)C4CCCCC4C3=O)cc21 (centres undefined) | 12.7%

Structure (SMILES) | inhibition
O=c1c2c(nc3cc(-c4cccc(Cl)c4)[nH]n13)CCCC2 | 41.6%
Cc1cc(N)n2nc(-c3ccc(C(C)(C)C)cc3)cc2n1 | 29.4%
COc1ccc(OCc2nnc3n2N=C(c2ccccc2)C(CC(=O)O)S3)cc1 (centres undefined) | 66.8% (active)
Cn1sc(=O)c2cc(S(=O)(=O)NC3CC3)ccc21 | 40%
S=c1[nH]nc(-c2cc(-c3ccsc3)n[nH]2)n1-c1ccccc1 | 12.6%
COc1cccc(C(=O)Nc2nnc(S(=O)(=O)N3CCOCC3)s2)c1 | 81% (active)
COc1ccc(-n2c(C)cc(C(=O)CSc3nnc(-c4cccs4)o3)c2C)cc1 | 14.3%
CSc1n[nH]c(=S)n1N | 19.9%
COc1cccc(C(=O)Nc2nnc(S(=O)(=O)N(C)c3ccccc3)s2)c1 | 73.6% (active)
C=CCc1ccccc1OCC(=O)N/N=C/c1ccccc1OCC | 55.4% (active)
Cc1cc(Nc2ccc(Br)cc2)nc2ccccc12 | -14%
CC(C)(C)NC(=O)COc1ccc(CNc2ccc3[nH]c(=O)[nH]c3c2)cc1 | 66.8% (active)
COc1cc(C(=S)NCc2ccccc2)cc(Br)c1O | 39.6%
COC(=O)CCc1sc(Nc2ccc(Br)cc2)nc1-c1ccc(OC)cc1 | -3.8%
O=C(N/N=C\c1cccc(Br)c1)c1ccccc1-n1cccc1 | 32%
CCOC(=O)C1=C(c2ccc(OC)cc2)C(=O)c2ccccc2C1=O | 82.8% (active)
Cc1ccc(/C=C/C(=O)Nc2ccc([N+](=O)[O-])c(NC(=O)/C=C/c3ccc(C)o3)c2)o1 | 65.5% (active)
O=C(Nc1nnc(S(=O)(=O)N2CCOCC2)s1)c1cccc(Br)c1 | 60.9% (active)
NC(=O)c1c(Nc2nc3c(F)cccc3s2)sc2c1CCCC2 | 2.29%
COc1ccc(Cl)cc1-n1c(=S)sc2c(=O)n(-c3ccc(F)cc3)c(SCC(=O)O)nc21 | 34.5%
S=c1[nH]nc(-c2cc(-c3ccccc3)n[nH]2)n1/N=C/c1c2ccccc2cc2ccccc12 | -2.97%
COc1ccc(CC(=O)NCC(=O)N/N=C/c2cc(Br)ccc2OC)cc1 | 70.9% (active)

Structure (SMILES) | inhibition
Oc1c(CN2CCOCC2)ccc(CN2CCOCC2)c1O | 31.4%
O=C(/C=C/c1ccco1)Nc1ccc(Oc2ccccc2)cc1 | -1.92%
Cc1ccc(-c2nc3ccc(Cl)cn3c2Cc2ccccc2)cc1 | 16%
Cc1ccc(OCC(=O)Nc2ccccc2Sc2ccc(Cl)cc2)c([N+](=O)[O-])n1 | 40.8%
Oc1c(C=Nc2cccc3nsnc23)ccc2ccccc12 | 27.2%
COc1ccc(OCc2n[nH]c(=S)n2N)cc1 | 46.2%
c1ccc(-c2cn3c(n2)CCc2ccc4cccnc4c2-3)cc1 | 56.4% (active)
Cc1ccc(NC(=O)Cn2sc3ccccc3c2=O)cc1 | 107% (active)
Cc1ccc(-c2cn3cc(C)ccc3n2)cc1 | 40.7%
O=C(Nc1nnc(S(=O)(=O)N2CCCCCC2)s1)c1cccc(Br)c1 | 55.3% (active)
COc1cc(C2CC(=O)N3CN(Cc4ccccc4)CSC3=C2C#N)ccc1OCc1ccccc1 (centres undefined) | 15.1%
CCOc1cccc(/C=N/N2C(=O)CSC2=S)c1O | 10.3%
Clc1ccc2c(c1)C1=C(C(c3ccncc3)O2)C(c2ccc(Br)cc2)n2ncnc2N1 (centres undefined) | 42.4%
Cc1ccc2nc(-c3cccc(Br)c3)cc(C(=O)Nn3cnnc3)c2c1 | 27.5%
COc1cccc(C(=O)Nc2nnc(S(=O)(=O)N3CCCCC3)s2)c1 | 76.5% (active)
COc1ccc(-c2nn(-c3ccccc3)cc2/C=N/Nc2ccccn2)cc1OC | 20.9%
O=C(CCn1nnc2ccccc21)OCC(=O)c1ccc([N+](=O)[O-])cc1 | 12.8%
CCSc1nnc(NC(=O)c2ccc(C)cc2)s1 | 75.1% (active)
Cc1ccnc(-n2sc3ccccc3c2=O)n1 | 54.5% (active)
COc1ccc(C(=O)Nc2ccccc2C(=O)N/N=C/c2ccc(O)c(OC)c2)cc1 | 26.4%
O=[N+]([O-])c1ccc(C=Nc2ccc(Cl)cc2Cl)s1 | 4.17%
CCOc1ccc(-n2c(N)c(C(=O)NCC3CCCO3)sc2=S)cc1 (centres undefined) | 24.8%

Structure (SMILES) | inhibition
O=C(Nc1ccc(S(=O)(=O)N2CCOCC2)cc1)c1ccc2ncsc2c1 | 12.6%
COc1ccc(Nc2cc(Sc3ccc(OC)cc3)ncn2)cc1 | 26.3%
O=C(Nc1ccc(OC(F)(F)F)cc1)c1ccc2c(c1)no[n+]2[O-] | 10.5%
Nc1ccc2[nH]c(=S)sc2c1 | 35.6%
C#CCOCCOCCOCCNc1nc(N2CCN(C(=O)CCCCCCCCCCNC(=O)Cn3cc(CCCCCN)nn3)CC2)nc(N2CCN(C(=O)CCCCCCCCCCNC(=O)[C@H](CO)n3cc(CCCSC)nn3)CC2)n1 | -12.8%
O=C(CN1CCN(c2ccc(O)cc2)CC1)Nc1cc(S(=O)(=O)N2CCOCC2)ccc1Cl | 50% (active)
CN1c2ccc(C=O)c3c(C=O)ccc(c23)N(C)C1(C)C | 20.6%
Cc1ccc2nc(-c3ccc(Br)cc3)cn2c1 | 40.1%
Cc1cccc(C(=O)Nc2nnc(S(=O)(=O)N3CCCCCC3)s2)c1 | 52.1% (active)
CCOC(=O)c1sc(NC(=O)CSc2nc(C)cc(C(F)(F)F)n2)c(C#N)c1C | 29.8%
COCCNC(=O)Nc1ccc2nc(-c3ccco3)c(-c3ccco3)nc2c1 | 34.8%
Oc1ccc(N=Cc2c(O)ccc3ccccc23)cc1 | 2.98%
OCCN1CCN(C(=S)c2ccc(-c3ccccc3)cc2)CC1 | 50.8% (active)
O=C(Nc1ccc(F)cc1)c1cc2c(s1)CCCC2 | 15.8%
O=C(Nc1nc(-c2ccncc2)cs1)C1COc2ccccc2O1 (centres undefined) | 52.1% (active)
COc1c(O)ccc2c1CN1CCc3cc4c(cc3C1C2)OCO4 (centres undefined) | 71.4% (active)
CCc1c(C)sc(NC(=O)c2cccs2)c1C(N)=O | 16.4%
O=c1oc2ccccc2cc1-c1cn(-c2ccccc2)c(=S)[nH]1 | 18.8%
Cc1cccn2c(CN(C)C3CCCc4ccccc43)c(C(=O)N3CCOCC3)nc12 (centres undefined) | 34.2%
COc1ccc(CCn2c(NN=C3CCCC3)nc3c2c(=O)[nH]c(=O)n3C)cc1 | 61.9% (active)
Nc1ccc(-c2nnc(-c3ccc(-c4ccccc4)cc3)o2)cc1 | 15.4%
